Assay [1] deals with Retinoic acid receptor RXR-alpha (Homo sapiens) (UniProt P19793). In words: OT_NURR1_NURR1RXRa_0480: Odyssey Thera (OT) 8-hour HEK293T Protein Complementation Assay for Nurr1/retinoid X receptor (RXR) (AID 2283385; active means hit-call score of the fitted dose curve at least 0.9, where 1 is the maximum). An outline of the steps:
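HEK293T cells expressing Nurr1 and RXRα fused to reporter fragments were dosed with compound for 8 hours. Complex formation was read as fluorescence intensity and analysed as gain of signal against DMSO as baseline.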

Assay [2] shares this target. In words: OT_NURR1_NURR1RXRa_1440: Odyssey Thera (OT) 24-hour HEK293T Protein Complementation Assay for Nurr1/retinoid X receptor (RXR) (AID 2283386; active means hit-call score of the fitted dose curve at least 0.9, where 1 is the maximum). An outline of the steps: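 HEK293T cells were dosed with compound and read 24 h later by fluorescence intensity in a protein-fragment complementation format, where Nurr1–RXRα interaction reconstitutes a split reporter. Activity was fitted as gain of signal relative to DMSO baseline.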

The nature of assay [3]: CEETOX_H295R_11DCORT: CeeTox H295R High-throughput Steroidogenesis Assay for 11-Deoxycortisol (11DCORT) (AID 2283432).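 On AC50: 11-deoxycortisol secreted into the medium measured by LC-MS/MS.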 To be noted: actives raise or lower the signal. An outline of the steps: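 H295R cells prestimulated 48 h with 10 uM forskolin, then exposed 48 h to chemical in 0.1% DMSO. 11-Deoxycortisol in medium quantified by HPLC-MS/MS after MTBE extraction; bidirectional fit versus DMSO. MTT viability read in same wells.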

The nature of assay [4]: CEETOX_H295R_OHPREG: CeeTox H295R High-throughput Steroidogenesis Assay for OH-Pregnenolone (OHPREG) (AID 2283434). To be noted: actives raise or lower the signal. An outline of the steps: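 Hormone levels in spent medium were measured by tandem mass spectrometry following liquid-liquid extraction. Cells (H295R) had been forskolin-stimulated (10 uM, 48 h) before a 48 h chemical exposure at 0.1% DMSO, with activity fitted in both directions against DMSO.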

Assay [5] in a line: CEETOX_H295R_OHPROG: CeeTox H295R High-throughput Steroidogenesis Assay for OH-Progesterone (OHPROG) (AID 2283435). To be noted: actives raise or lower the signal. An outline of the steps:
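H295R human adrenal cells were prestimulated 48 h with 10 uM forskolin, then exposed 48 h to test chemical (0.1% DMSO final). 17alpha-hydroxyprogesterone in medium was measured by HPLC-MS/MS after MTBE extraction; bidirectional fitting vs DMSO.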

Assay [6] in a line: CEETOX_H295R_CORTIC: CeeTox H295R High-throughput Steroidogenesis Assay for Corticosterone (CORTIC) (AID 2283437).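 Further: corticosterone secreted into medium quantified by mass spectrometry.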 Particulars: actives raise or lower the signal. An outline of the steps:
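Corticosterone secreted into medium is measured by reverse-phase HPLC with tandem MS following liquid-liquid extraction. Cells are forskolin-stimulated (10 uM, 48 h) before 48 h test exposure; activity fitted in both directions against DMSO.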

Assay [7] in a line: CEETOX_H295R_CORTISOL: CeeTox H295R High-throughput Steroidogenesis Assay for Cortisol (AID 2283438).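 Further: cortisol secreted into medium quantified by LC-MS/MS.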 Particulars: actives raise or lower the signal. An outline of the steps:
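H295R human adrenal cells were prestimulated 48 h with 10 uM forskolin, then exposed 48 h to test chemical (0.1% DMSO final). Medium cortisol was quantified by HPLC-MS/MS after MTBE extraction; bidirectional fitting relative to DMSO baseline.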

Assay [8] is described as follows: CEETOX_H295R_DOC: CeeTox H295R High-throughput Steroidogenesis Assay for DOC (AID 2283439). To be noted: actives raise or lower the signal. An outline of the steps: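 H295R adrenal cells prestimulated 48 h with 10 uM forskolin, then exposed 48 h to test chemical (0.1% DMSO final). Medium 11-deoxycorticosterone extracted with MTBE, quantified by HPLC-MS/MS; bidirectional fit versus DMSO baseline; MTT viability in same wells.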

The nature of assay [9]: CEETOX_H295R_PROG: CeeTox H295R High-throughput Steroidogenesis Assay for Progesterone (PROG) (AID 2283442).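 On AC50: human H295R adrenal cells primed with 10 µM forskolin before dosing.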 Particulars: actives raise or lower the signal. An outline of the steps: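 H295R adrenal cells prestimulated 48 h with 10 uM forskolin, then exposed 48 h to test chemical in 0.1% DMSO. Progesterone in medium quantified by HPLC-MS/MS after MTBE extraction; viability checked by MTT in same wells.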

Read-out in assay [10]: Fatty acid synthase (Homo sapiens) (UniProt P49327)
As to the kind of experiment: LTEA_HepaRG_FASN: Life Technologies and Expression Analysis (LTEA) Assay for Fatty Acid Synthase (FASN) using HepaRG (AID 2283448). Particulars: mRNA level, 48 h; actives raise or lower the signal. An outline of the steps:
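Differentiated human HepaRG cells were exposed for 48 h in serum-free induction medium to eight half-log concentrations up to 100 uM in 0.5% DMSO, in duplicate. FASN mRNA was quantified by TaqMan qRT-PCR, normalized to ACTB/GAPDH/POLR2A, and fitted bidirectionally against DMSO.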

Read-out in assay [11]: Cyclin D2 (CCND2), CCND2 (gene 894)
In words: LTEA_HepaRG_CCND2: Life Technologies and Expression Analysis (LTEA) Assay for Cyclin D2 (CCND2) using HepaRG (AID 2283449). To be noted: mRNA level, 48 h; actives raise or lower the signal. An outline of the steps: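 Read-out is CCND2 mRNA level measured by qRT-PCR in human HepaRG liver cells and normalised to three housekeeping genes. Chemicals were applied for 48 h at up to 100 uM, with gain or loss fitted relative to 0.5% DMSO.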

Read-out in assay [12]: Cyclin Dependent Kinase Inhibitor 1A (CDKN1A), CDKN1A (gene 1026)
In words: LTEA_HepaRG_CDKN1A: Life Technologies and Expression Analysis (LTEA) Assay for Cyclin Dependent Kinase Inhibitor 1A (CDKN1A) using HepaRG (AID 2283450). To be noted: mRNA level, 48 h; actives raise or lower the signal. An outline of the steps:
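Differentiated HepaRG cells in serum-free induction medium, exposed 48 h in duplicate to eight half-log concentrations up to 100 uM in 0.5% DMSO. mRNA measured by TaqMan qRT-PCR, normalized to ACTB, GAPDH, POLR2A; bidirectional fit versus DMSO.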

Read-out in assay [13]: Cyclin D1 (CCND1), CCND1 (gene 595)
In words: LTEA_HepaRG_CCND1: Life Technologies and Expression Analysis (LTEA) Assay for Cyclin D1 (CCND1) using HepaRG (AID 2283451).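 On AC50: TaqMan qRT-PCR transcript level normalised to ACTB GAPDH and POLR2A housekeeping genes.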 To be noted: mRNA level, 48 h; actives raise or lower the signal. An outline of the steps:
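Differentiated HepaRG cells exposed 48 h in serum-free induction medium to eight half-log concentrations from 100 uM top, 0.5% DMSO, duplicates. CCND1 mRNA measured by Fluidigm TaqMan qRT-PCR, normalised to ACTB, GAPDH, POLR2A; bidirectional fit.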

Read-out in assay [14]: catalase (CAT), CAT (gene 847)
In words: LTEA_HepaRG_CAT: Life Technologies and Expression Analysis (LTEA) Assay for catalase (CAT) using HepaRG (AID 2283452).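 On AC50: TaqMan qRT-PCR signal normalized to ACTB GAPDH and POLR2A housekeeping genes.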 To be noted: mRNA level, 48 h; actives raise or lower the signal. An outline of the steps:
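Expression of CAT was quantified by TaqMan qRT-PCR with ACTB/GAPDH/POLR2A normalization after 48 h chemical exposure of HepaRG. Eight-point half-log series, top 100 uM, in 0.5% DMSO; gain or loss fitted against vehicle.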

The target in assay [15] is Peroxisome proliferator-activated receptor gamma (Homo sapiens) (UniProt P37231). As to the kind of experiment: OT_PPARg_PPARgSRC1_0480: Odyssey Thera (OT) 8-hour Protein-Complementation Assay for Peroxisome Proliferator-activated Receptor Gamma / SRC-1 Co-activator (AID 2283387; active means hit-call score of the fitted dose curve at least 0.9, where 1 is the maximum). An outline of the steps: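 HEK293T transiently transfected with PPARg and SRC-1 fused to Venus YFP fragments, compounds 8 h at 37C. Fixed, Draq5-stained cells imaged; nuclear/cytoplasmic 488 nm fluorescence ratio over at least 350 cells per image; gain fitted versus DMSO.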
Peroxisome proliferator-activated receptor gamma (Homo sapiens), sequence (P37231 whole entry, looked up, the tested form may be a part): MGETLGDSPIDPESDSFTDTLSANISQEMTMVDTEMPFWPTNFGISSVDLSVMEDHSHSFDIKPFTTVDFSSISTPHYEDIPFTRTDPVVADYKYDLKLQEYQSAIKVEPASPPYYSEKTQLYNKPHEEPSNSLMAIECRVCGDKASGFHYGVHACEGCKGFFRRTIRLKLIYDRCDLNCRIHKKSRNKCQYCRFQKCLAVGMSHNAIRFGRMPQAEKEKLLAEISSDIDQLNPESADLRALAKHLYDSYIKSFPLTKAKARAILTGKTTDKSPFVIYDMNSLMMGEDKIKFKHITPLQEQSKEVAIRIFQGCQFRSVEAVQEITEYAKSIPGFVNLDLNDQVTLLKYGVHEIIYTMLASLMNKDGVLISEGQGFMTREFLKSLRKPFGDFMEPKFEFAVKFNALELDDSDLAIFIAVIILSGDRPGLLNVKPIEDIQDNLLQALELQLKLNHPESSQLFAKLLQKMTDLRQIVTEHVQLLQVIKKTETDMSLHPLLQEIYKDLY

Assay [16] shares this target. As to the kind of experiment: OT_PPARg_PPARgSRC1_1440: Odyssey Thera (OT) 24-hour Protein-Complementation Assay for Peroxisome Proliferator-activated Receptor Gamma/ SRC-1 Co-activator (AID 2283388; active means hit-call score of the fitted dose curve at least 0.9, where 1 is the maximum). An outline of the steps: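 HEK293T transiently transfected with PPARg/SRC-1 split-Venus YFP fusions 48 h before dosing, then treated 24 h at 37C. Fixed cells imaged; nuclear/cytoplasmic 488 nm fluorescence ratio, gain of signal versus DMSO.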

Read-out in assay [17]: Tumor necrosis factor receptor superfamily member 6 (Homo sapiens) (UniProt P25445)
As to the kind of experiment: LTEA_HepaRG_FAS: Life Technologies and Expression Analysis (LTEA) Assay for Fas cell surface death receptor (FAS) using HepaRG (AID 2283447). To be noted: mRNA level, 48 h; actives raise or lower the signal. An outline of the steps:
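FAS transcript level was measured by TaqMan qRT-PCR against three housekeeping genes after 48 h chemical exposure. Cells were HepaRG, 0.5% DMSO vehicle, with a top concentration of 100 uM and half-log dilutions over eight points, in duplicate.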

Assay [18] is described as follows: CEETOX_H295R_ANDR: CeeTox H295R High-throughput Steroidogenesis Assay for Androstenedione (ANDR) (AID 2283436). To be noted: actives raise or lower the signal. An outline of the steps: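 Read-out is androstenedione secreted into medium, measured by tandem mass spectrometry after liquid-liquid extraction. Cells were H295R, dosed for 48 h per modified OECD 456; activity fitted in both directions relative to DMSO.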

Results filed as inconclusive are left out. Some compounds were tested as several samples or in several runs, with calls that do not always agree. Activity calls are given as the source filed them. How the source made its calls, unless noted: active means hit-call score of the fitted dose curve at least 0.9, where 1 is the maximum; inactive means score below 0.9.

Ten compounds from PubChem BioAssay (EPA / NIEHS) can be followed below.

Retinoic acid receptor RXR-alpha (Homo sapiens), sequence (P19793 whole entry, looked up, the tested form may be a part): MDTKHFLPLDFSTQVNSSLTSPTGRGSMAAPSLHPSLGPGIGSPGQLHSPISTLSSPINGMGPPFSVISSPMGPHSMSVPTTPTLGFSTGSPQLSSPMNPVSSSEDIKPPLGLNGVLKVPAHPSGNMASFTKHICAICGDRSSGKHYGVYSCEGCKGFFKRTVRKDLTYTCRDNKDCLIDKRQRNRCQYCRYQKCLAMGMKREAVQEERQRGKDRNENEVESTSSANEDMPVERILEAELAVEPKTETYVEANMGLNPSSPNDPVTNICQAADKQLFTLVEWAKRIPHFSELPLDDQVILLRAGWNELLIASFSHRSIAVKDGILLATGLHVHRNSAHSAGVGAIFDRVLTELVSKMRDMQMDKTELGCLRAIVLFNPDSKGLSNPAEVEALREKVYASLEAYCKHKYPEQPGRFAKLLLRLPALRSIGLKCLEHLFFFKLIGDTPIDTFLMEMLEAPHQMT
Fatty acid synthase (Homo sapiens), sequence (P49327 whole entry, looked up): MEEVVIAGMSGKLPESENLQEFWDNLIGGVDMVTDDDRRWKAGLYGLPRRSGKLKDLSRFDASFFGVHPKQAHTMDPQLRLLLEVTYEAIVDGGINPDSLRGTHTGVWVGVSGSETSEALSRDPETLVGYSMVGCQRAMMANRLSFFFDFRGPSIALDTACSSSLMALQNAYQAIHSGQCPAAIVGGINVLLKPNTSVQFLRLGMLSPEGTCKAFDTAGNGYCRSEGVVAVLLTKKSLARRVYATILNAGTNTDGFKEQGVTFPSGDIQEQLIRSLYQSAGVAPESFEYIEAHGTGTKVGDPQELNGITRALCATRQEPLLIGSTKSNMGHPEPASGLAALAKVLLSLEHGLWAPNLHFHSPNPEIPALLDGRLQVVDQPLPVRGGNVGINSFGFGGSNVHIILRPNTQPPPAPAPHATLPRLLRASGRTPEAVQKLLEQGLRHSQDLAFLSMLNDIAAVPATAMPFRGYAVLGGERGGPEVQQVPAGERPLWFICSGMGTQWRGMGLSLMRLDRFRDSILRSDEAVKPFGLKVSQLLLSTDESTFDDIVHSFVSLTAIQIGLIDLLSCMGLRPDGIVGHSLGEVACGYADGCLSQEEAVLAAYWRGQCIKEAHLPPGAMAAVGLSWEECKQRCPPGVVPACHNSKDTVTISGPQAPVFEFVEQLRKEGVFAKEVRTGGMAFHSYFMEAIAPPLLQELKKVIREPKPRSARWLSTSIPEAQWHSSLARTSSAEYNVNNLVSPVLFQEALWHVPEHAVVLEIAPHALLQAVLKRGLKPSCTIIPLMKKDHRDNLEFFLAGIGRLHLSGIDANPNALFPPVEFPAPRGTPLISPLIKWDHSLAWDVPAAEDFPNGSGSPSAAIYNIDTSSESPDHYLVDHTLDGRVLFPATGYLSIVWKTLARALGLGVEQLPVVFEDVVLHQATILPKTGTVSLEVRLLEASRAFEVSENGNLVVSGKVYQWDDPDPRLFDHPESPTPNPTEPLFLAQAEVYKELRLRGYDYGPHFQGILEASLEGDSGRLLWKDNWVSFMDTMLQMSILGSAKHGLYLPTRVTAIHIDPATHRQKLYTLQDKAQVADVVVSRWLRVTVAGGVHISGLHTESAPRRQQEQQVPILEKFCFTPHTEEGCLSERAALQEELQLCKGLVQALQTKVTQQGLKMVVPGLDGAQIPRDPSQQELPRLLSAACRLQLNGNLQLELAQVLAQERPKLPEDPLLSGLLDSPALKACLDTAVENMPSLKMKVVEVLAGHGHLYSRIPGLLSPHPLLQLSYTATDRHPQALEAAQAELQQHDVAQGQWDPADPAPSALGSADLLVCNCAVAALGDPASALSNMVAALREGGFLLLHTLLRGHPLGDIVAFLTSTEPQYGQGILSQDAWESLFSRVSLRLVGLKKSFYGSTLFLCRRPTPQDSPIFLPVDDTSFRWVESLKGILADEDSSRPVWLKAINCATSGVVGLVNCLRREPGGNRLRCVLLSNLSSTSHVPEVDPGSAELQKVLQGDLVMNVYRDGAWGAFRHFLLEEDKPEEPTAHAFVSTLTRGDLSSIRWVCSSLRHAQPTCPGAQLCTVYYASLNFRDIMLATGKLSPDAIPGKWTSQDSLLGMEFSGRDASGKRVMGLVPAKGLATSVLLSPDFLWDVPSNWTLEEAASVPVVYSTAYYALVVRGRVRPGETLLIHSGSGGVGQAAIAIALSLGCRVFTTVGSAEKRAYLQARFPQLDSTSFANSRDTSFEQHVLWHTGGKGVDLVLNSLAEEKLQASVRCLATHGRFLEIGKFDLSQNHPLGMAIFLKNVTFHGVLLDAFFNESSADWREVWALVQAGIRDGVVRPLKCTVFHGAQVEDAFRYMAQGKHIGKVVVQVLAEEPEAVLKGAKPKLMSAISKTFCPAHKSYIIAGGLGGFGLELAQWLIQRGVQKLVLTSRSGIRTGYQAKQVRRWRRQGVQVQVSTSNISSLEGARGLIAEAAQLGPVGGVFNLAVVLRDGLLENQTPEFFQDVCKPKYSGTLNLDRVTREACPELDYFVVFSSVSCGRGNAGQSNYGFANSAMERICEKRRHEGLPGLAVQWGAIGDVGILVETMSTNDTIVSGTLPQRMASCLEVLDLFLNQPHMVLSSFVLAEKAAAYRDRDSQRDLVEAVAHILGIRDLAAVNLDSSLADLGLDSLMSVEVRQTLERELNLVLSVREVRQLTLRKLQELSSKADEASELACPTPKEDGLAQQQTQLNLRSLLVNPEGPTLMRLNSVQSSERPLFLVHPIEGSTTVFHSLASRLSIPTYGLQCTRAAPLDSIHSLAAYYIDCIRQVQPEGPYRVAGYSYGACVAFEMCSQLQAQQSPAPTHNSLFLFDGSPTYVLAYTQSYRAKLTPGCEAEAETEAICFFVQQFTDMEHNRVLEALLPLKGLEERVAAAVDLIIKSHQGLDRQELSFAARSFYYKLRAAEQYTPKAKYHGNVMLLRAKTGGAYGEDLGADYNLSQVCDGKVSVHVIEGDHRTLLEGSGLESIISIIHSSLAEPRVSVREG

The AC50 is the concentration at which the activity in the assay is half-maximal. Turning to `Oc1ccc2ccc3cccc4ccc1c2c34`, the result in assay [1], in assay [2], in assay [5], in assay [9], in assay [10] and in assay [11] was inactive. For the same compound, the compound was called inactive in assay [12], in assay [13] and in assay [14]. The AC50 is 9.46 µM (active) in assay [2]; 18.8 µM (active) in assay [3]; 25 µM (active) in assay [4]; 25.5 µM (active) in assay [6]; 35.7 µM (active) in assay [7]; 12.9 µM (active) in assay [8].
As for `C1=Cc2cccc3cccc1c23`, the compound was classed as inactive in assay [1], in [2], in [15], in assay [16], in [17] and in assay [10]. The compound was called inactive in assay [11], in [12], in assay [13] and in [14].
For the compound `CN(C)c1ccc(C(=O)c2ccc(N(C)C)cc2)cc1`, the concentration at half-maximal activity (AC50) in assay [1] was 60.1 µM (active). Further, the compound was called inactive in [1], in [2], in assay [16], in assay [17], in [10] and in assay [11]. Besides, the compound was classed as inactive in [12], in assay [13] and in [14].
For the compound `CC(O)CCO` (configuration not stated), the compound was classed as inactive in assay [1], in assay [2], in [15], in [16], in [17] and in assay [10]. For the same compound, the compound was classed as inactive in assay [12], in assay [13] and in assay [14].
On to `O=C(O)C1C2CCC(O2)C1C(=O)O` (configuration not stated), for which the AC50 was 74.3 µM (active) in assay [1]; 32 µM (active) in [2]; 84.3 µM (active) in assay [10]; 35.8 µM (active) in [12]; 32.3 µM (active) in assay [13]. Also, the outcome in assay [1], in [2], in assay [17], in assay [11] and in assay [14] was inactive.
Regarding `O=[N+]([O-])c1ccc(Oc2ccc(Cl)cc2Cl)cc1`, the concentration at half-maximal activity (AC50) was 75.3 µM (active) in assay [1] and 50 µM (active) in assay [10]. Also, the outcome in assay [1], in assay [2], in [15], in assay [16], in assay [4] and in assay [5] was inactive. Moreover, the result in assay [6], in assay [8], in assay [9], in assay [11], in assay [12] and in assay [13] was inactive. Also, the result in assay [14] was inactive.
Turning to `Cc1cc(N=Nc2ccccc2C)ccc1N`, the call in assay [1], in assay [2], in [15], in assay [16], in assay [3] and in assay [4] was inactive. In addition, the compound was called inactive in assay [18], in assay [7], in assay [8] and in assay [11]. The AC50 was 1.79 µM (active) in assay [5]; 2.24 µM (active) in assay [6]; 2.5 µM (active) in assay [9]; 2.9 µM (active) in assay [10]; 3.36 µM (active) in [12]; 39.2 µM (active) in assay [13]. Further, the AC50 in assay [14] was 3.32 µM (active).
For the compound `Oc1ccccc1Cl`, the call in assay [1], in assay [2], in [15], in assay [16], in [10] and in [11] was inactive. For the same compound, the outcome in assay [12], in [13] and in assay [14] was inactive.
`ClC1=C(Cl)C2(Cl)C3C(Cl)C=CC3C1(Cl)C2(Cl)Cl` (configuration not stated): the outcome in assay [1], in assay [2], in assay [15], in assay [16], in assay [17] and in [10] was inactive. Besides, the compound was called inactive in [11], in assay [12] and in assay [14]. The AC50 in [13] was 18.4 µM (active).
Take `c1ccc2c(c1)-c1cccc3cccc-2c13`: the outcome in [1], in assay [2], in assay [15], in assay [16], in assay [11] and in assay [12] was inactive. Further, the compound was classed as inactive in assay [13] and in assay [14]. The AC50 in assay [4] was 14 µM (active); in assay [5], 30.7 µM (active); in assay [9], 4.8 µM (active); in assay [10], 69.1 µM (active).
